# Bioassay records (PubChem)
# In the library only some 19% were active in any assay of this set; here they are far more common.
# IL1B secr inh = qHTS for Inhibitors of Inflammasome Signaling: IL-1-beta AlphaLISA Primary Screen; THP-1 LPS/ATP IL-1B secretion, AlphaLISA, 16 h; active compounds read low; activity change, % at 57.5 µM; 360,000 tested, 4.7% active; in the data active = activity change below about -50%; inconclusive = mostly about -30% to -49%; also: % is scaled to controls: 0 for no effect and ±100 for the full control effect
#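 Secreted IL-1B measured by AlphaLISA bead assay after 16 h compound exposure of THP-1 cells; compounds (final up to 57.5 uM) added 1 h before LPS (250 ng/mL) and ATP (1.25 mM) stimulation; lower signal means less secretion.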
# SW480 rereplic = A quantitative high throughput screen for small molecules that induce DNA re-replication in SW480 colon adenocarcinoma cells | 340,000 tested, 1.8% active | SW480 DNA re-replication, Hoechst DNA content imaging, 48 h | Potency, µM (highest dose often 46.1 µM), for inactives: at the highest dose re-replication activation, hits mostly activators; also: potency is read from the fitted curve at half-maximal effect; % of control where 0% means no effect; nearly all actives have a fitted effect of over 55% in size
#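 Cells (250 per well) received 23 nL compound or DMSO by pin tool and were kept 48 hr at 37 C, 5% CO2. Nuclei were then stained with Hoechst for 40 min and scanned for DNA content.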
# BCR signal inh = qHTS Assay to Find Inhibitors of Chronic Active B-Cell Receptor Signaling; ABC-DLBCL IkBa-CBG/CBR reporter, luminescence ratio, 4 h; Potency, µM (doses to about 46.1 µM), for the others: at the highest dose activity change, negative = inhibition, hits mostly inhibitors; 340,000 tested, 0.05% active; AID 493014, 2011; active = well fitted inhibition curve with a large enough effect in the signal ratio, with a control signal flat, not every such curve was filed as active; inconclusive = small, poorly fitted or top-dose-only effect, or effect the other way, or a change in a side signal; the % refers to the signal ratio;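 also: potency is read from the fitted curve at half-maximal effect; plate controls were basal doxycycline-induced cells for no effect and cells given 10 µM MG132 for full effect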
#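 Cell line TMD8 (human ABC DLBCL), stably expressing tet-inducible CBG68-IkBa fusion and CBR; IMDM/0.5% FBS; cpd up to 46 uM; dox induction, 4 h, 37C/5% CO2; dual luminescence; green/red ratio; MG132 control.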
# DT40 TDP1 no CPT = qHTS for Inhibitors of human tyrosyl-DNA phosphodiesterase 1 (TDP1): qHTS in cells in absence of CPT | DT40 Tdp1-/- hTDP1 cells, no CPT, ATP luminescence, 48 h | Potency, µM (top dose mostly 46.2 µM), for inactives: top-dose activity change, negative = growth inhibition, most hits filed as inhibitors | 420,000 tested, 15% active | AID 686978, 2013; also: potency is read from the fitted curve at half-maximal effect; % is scaled to controls: 0 for no effect and ±100 for the full control effect; nearly all actives have a fitted effect of over 55% in size
#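 Readout: luminescence from CellTiter-Glo after 30 min in the dark at RT. Cells: DT40 Tdp1-/- with stable hTDP1, 400/well. Exposure: compounds alone, ≥48 hr, 37 °C.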
# MCF10A rereplic = A quantitative high throughput screen for small molecules that induce DNA re-replication in MCF 10a normal breast cells | MCF 10A DNA re-replication, Hoechst nuclear intensity, 48 h | Potency, µM (series often up to 46.1 µM), for inactives: at the highest dose activity, positive = re-replication, most hits filed as activators | 350,000 tested, 2.9% active | AID 624296, 2012; also: potency is read from the fitted curve at half-maximal effect; % of control where 0% means no effect; nearly all actives have a fitted effect of over 50% in size
# TDP1 cell CPT = qHTS for Inhibitors of human tyrosyl-DNA phosphodiesterase 1 (TDP1): qHTS in cells in presence of CPT | Potency, µM (series often up to 46.2 µM), inactives show top-dose activity change, negative = growth inhibition, most hits filed as inhibitors | chicken DT40 Tdp1-/-;hTDP1 cells + 20 nM CPT, ATP luminescence, 48 h | AID 686979, 2013 | 420,000 tested, 12% active; also: potency is read from the fitted curve at half-maximal effect; % is scaled to controls: 0 for no effect and ±100 for the full control effect; nearly all actives have a fitted effect of over 55% in size
#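 Cell growth measured by CellTiter-Glo luminescence after a minimum 48 h, 37 C compound exposure with 20 nM CPT in Tdp1-knockout DT40 cells stably expressing hTDP1, seeded 400/well; qHTS titration format.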
# * marks the source's active call; other numbers are inactive results; i = inactive; ? = inconclusive; · = no result given; [ ] = remark or other dose. Unless noted, calls follow the shape of the dose curve; as a rule, active = well fitted curve in the direction sought with a large enough effect; inconclusive = small, poorly fitted or top-dose-only effect, or another doubt; inactive = no such curve, though single readings can be large; an effect the other way counts as inactive or inconclusive.
SMILES,IL1B secr inh,SW480 rereplic,BCR signal inh,DT40 TDP1 no CPT,MCF10A rereplic,TDP1 cell CPT
O=C1c2cc(O)c(O)cc2S(=O)(=O)C1c1ccccc1 (centres undefined),1,-19%[9.22 µM],2%,5%,-6%,2%
COCCCn1c(C(=O)Nc2ccc3c(c2)OCO3)cc2c(=O)n3ccccc3nc21,20,20%,0%,26µM*,0%,18µM*
COC(=O)c1ccc(-c2nc(O)c(C)s2)cc1,0,-1%,-2%,?,-1%,-27%
Cc1ccc2nc(N3CCN(c4ccc(F)cc4)CC3)c3nnnn3c2c1,·,·,·,15µM*,·,7.3µM*
O=C(CCSc1ccccc1)Nc1ncccn1,18,23%,0%,-9%,21µM*,-2%
O=S(=O)(c1ccc(N2CCC(c3ccc(Cl)cc3)=N2)cc1)N(CCO)CCO,?,0.58µM*,?,?,?,?
COC(=O)c1ccc(-c2nc3cc(Cl)c(N)cc3s2)cc1,-2,?,?,-7%,0.65µM*,?
COc1ccc2oc(C(=O)N3CCN(C/C=C/c4ccccc4)CC3)c(C)c2c1,8,3%,?,-30%,23µM*,-16%
CCOc1cc(/C=C2\C(=O)N(c3ccc(C(N)=O)cc3)N=C2C)ccc1OC(=O)c1cccs1,-7,2%,?,23µM*,?,15µM*
O=C(CCCn1c(SCc2cccc(F)c2)nc2ccccc2c1=O)NCC1CCCO1 (centres undefined),-79*,0%,?,?,-3%,?
Cc1ccc([C@@H]2CC=C(C(=O)O)CN2S(=O)(=O)c2ccccc2C)cc1,12,-5%,1%,-2%,6%,-1%
CCCCNC(=O)Cn1c(=O)oc2cc(S(=O)(=O)N3CC(C)CC(C)C3)ccc21 (centres undefined),-10,9%,-1%,?,2%,12µM*
CCn1c2ccc(OC)cc2c2nc3ccccc3nc21,-10,-4%,?,12µM*,-2%,?
COc1cc(-c2[nH]ncc2CN(C)Cc2nonc2C)cc(OC)c1OC,66,-26%,-14%,16µM*,-3%,?
O=C(CN1C(=O)c2ccccc2S1(=O)=O)Nc1ccon1,-25,4%,?,-5%,4%,3%
CC(N)c1csc(Nc2ccc(C(=O)NCCCO)cn2)n1 (centres undefined),30,·,·,-11%,·,-14%
COc1ccc(-c2noc(-c3ccc(C)cc3Cl)n2)cc1OC,·,·,·,-5%,·,-11%
FC(F)(F)c1cccc(-c2nn[nH]n2)c1,16,0%,?,-13%,-4%,0%
Cc1cccc(OCC(O)CN2CCNCC2)c1 (centres undefined),36,-4%,10%,9%,4%,-22%
Cn1c(C(=O)N2CCN(c3ccc([N+](=O)[O-])cc3)CC2)cc2c(=O)[nH]c3ccccc3c21,-54*,8%,-8%,12µM*,?,?
CC1CCCCN1C(=O)c1ccc(NC(=O)c2ccccc2Cl)cc1 (centres undefined),?,-4%,-8%,-29%,18%,0%
CCOc1ccc(CNC(=O)c2cnc3sc(N4CCC(C)CC4)nn3c2=O)cc1OC,·,·,·,1%,·,?
O=C(COC(=O)COc1ccc(Br)cc1)NNC(=O)c1ccccc1,0,8%,0%,?,-5%,-1%
COc1cccc(Cn2nnc(C(=O)Nc3cc(Cl)ccc3OC)c2N)c1,-2,-2%,?,16µM*,?,23µM*
N#Cc1ccc(CN2CCCC3(CCN(C(=O)c4cnccn4)CC3)C2)cc1,·,·,·,5%,·,-9%
SMILES,IL1B secr inh,SW480 rereplic,BCR signal inh,DT40 TDP1 no CPT,MCF10A rereplic,TDP1 cell CPT
O=C(CSc1nc2ccccc2nc1SCC(=O)N1CCCCC1)N1CCCCC1,-59*,2%,-1%,?,19%,16µM*
CCCCn1c(SCc2ccccc2C#N)nc2c(sc3ccccc32)c1=O,·,·,8%,?,·,-21%
CCc1ccccc1NS(=O)(=O)c1ccc2c(c1)CCCN2C(=O)C1CCC1,·,·,·,21µM*,·,?
Cc1ncoc1C(=O)NC1CCCc2c1cnn2-c1ccc(C(C)(C)C)cc1 (centres undefined),-10,13%,?,7.3µM*,3%,7.3µM*
Cc1ccc2nccc(/C=C/c3ccc(N(C)C)cc3)c2c1,·,·,·,14µM*,·,11µM*
CCOc1ccc(NC(=O)c2ccc(NS(=O)(=O)c3cccs3)cc2)cc1,-17,21%,?,?,12%,-26%
Cc1cnc(C(=O)N(c2ccc(N3CCOCC3)cc2)C2C(=O)Nc3ccccc3N=C2c2ccc(F)cc2)cn1 (centres undefined),13,·,·,?,·,-7%
COC(=O)/C=c1\sc2ncnn2c1=O,-4,-11%[9.22 µM],?,13µM*,11µM*,5.8µM*
CSc1cccc(NC(=O)C2CCCN2S(=O)(=O)c2ccc(Br)s2)c1 (centres undefined),0,2%,5%,23µM*,1%,?
CCc1nnc(NC(=O)CSc2nc3c([nH]c4ccccc43)c(=O)n2-c2ccc(Cl)cc2)s1,·,·,·,-23%,·,-27%
COC(=O)c1scc(-c2ccc(C)cc2)c1S(=O)(=O)N1CCN(c2ccccc2F)CC1,·,·,·,18µM*,·,13µM*
C[C@H]1CN([C@@H](C)CO)C(=O)c2cccc(NC(=O)C3CC3)c2O[C@H]1CN(C)Cc1ccc(C(F)(F)F)cc1,-3,-4%,1%,?,22%,-28%
